Data: article PMC5540273 (PLoS ONE, 2017)
Read-outs that look alike come from different tables or passages of the source.

Key:
TAK1 = tested on: T1, TAK1; details: concentration: 1 μM, replicates: in singlicate; n = 1
T1 construct: gene MAP3K7

TAOK1 = details: concentration: 1 μM, replicates: in singlicate; n = 1
TAOK2 = details: concentration: 1 μM, replicates: in singlicate; n = 1
TAOK3 = details: concentration: 1 μM, replicates: in singlicate; n = 1
TBK1 = details: concentration: 1 μM, replicates: in singlicate; n = 1
TEC = details: concentration: 1 μM, replicates: in singlicate; n = 1
TESK1 = details: concentration: 1 μM, replicates: in singlicate; n = 1
TGFBR1 = details: n = 1
TGFBR2 = details: concentration: 1 μM, replicates: in singlicate; n = 1
TIE1 = details: concentration: 1 μM, replicates: in singlicate; n = 1
[1] = concentration: 1 μM, replicates: in singlicate
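Also: KINOMEscan kinase panel screen.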

SMILES	%Inh (TAK1)	%Inh (TAOK1)	%Inh (TAOK2)	%Inh (TAOK3)	%Inh (TBK1)	%Inh (TEC)	%Inh (TESK1)	%Inh (TGFBR1; [1])	%Inh (TGFBR2)	%Inh (TIE1)	%Inh (TGFBR1; 1 µM)
COc1cc(OC)cc(-c2cc3cnc(N)nc3nc2NC(=O)NC(C)(C)C)c1	42%	0%	0%	0%	0%	0%	13%	0%	7%	33%	–
Cc1c(Cn2c(C)nn3c(=O)cc(N4CCO[C@H](C)C4)nc23)cccc1C(F)(F)F [GSK2373690]	0%	0%	9%	0%	1%	0%	34%	0%	4%	10%	–
COC(=O)c1c(-c2ccccc2)c2cc(Br)ccc2c(=O)n1Cc1ccc(NC(=O)CCC(=O)O)cc1	19%	0%	0%	0%	22%	10%	39%	10%	0%	0%	–
CCCC(=O)Nc1n[nH]c2ncc(-c3cccc4ccccc34)cc12 [SB-642057]	0%	0%	1%	1%	27%	15%	40%	14%	49%	0%	–
CN(C)c1cc(-c2ccc3c(N)n[nH]c3c2)nc(N)n1 [GSK2219329]	0%	0%	0%	0%	9%	1%	76%	–	0%	0%	–
Cl.c1ccc(Cn2cnc3cc(Nc4ncnc5ccccc45)ccc32)cc1 [GW272142]	0%	0%	0%	0%	7%	11%	1%	6%	0%	48%	–
Nc1nc(N)c2nc(-c3ccccc3)[nH]c2n1 [SKF-12778]	4%	16%	0%	17%	16%	7%	12%	0%	3%	26%	–
Nc1n[nH]c2nnc(-c3ccccc3)c(-c3ccccc3)c12 [GW554060]	0%	0%	0%	0%	8%	0%	2%	12%	0%	8%	–
Cc1cccc(-c2nc(Nc3ccc4c(cnn4C)c3)c3ccccc3n2)n1 [GW876731]	23%	12%	0%	0%	0%	0%	6%	–	0%	0%	–
Cc1ccc(Oc2ccc(Nc3ncnc4cc[nH]c34)cc2C)cn1	30%	0%	0%	0%	30%	6%	13%	2%	0%	0%	–
Nc1nc(-c2ccccc2F)c(-c2ccnc3ccccc23)s1 [GW560459]	0%	0%	0%	0%	20%	0%	12%	16%	0%	0%	–
COc1ccc(-c2cc3c(C)nc(N)nc3n([C@H]3CC[C@H](O)CC3)c2=O)cn1	21%	0%	0%	0%	90%	0%	7%	0%	6%	0%	–
COc1cccc(-n2cnc3c(N)ncnc32)c1 [SKF-97416]	23%	31%	9%	28%	31%	5%	17%	24%	0%	19%	–
Nc1nccc2scc(-c3ccc4c(c3)CCN4C(=O)Cc3ccccc3)c12 [GSK2576924]	1%	2%	17%	10%	2%	16%	0%	7%	0%	55%	–
O=C(Nc1ccc2c(c1)OCO2)NC1CCN(c2ccnc(NCc3ccc(F)cc3)n2)CC1 [GSK1379859]	0%	0%	0%	2%	2%	0%	0%	0%	0%	0%	–
COc1ccc(Nc2nccc(N3CCC(NS(=O)(=O)c4ccc(NC(C)=O)cc4)C3)n2)cc1 (stereo not drawn) [GSK1379729]	0%	2%	0%	2%	11%	3%	16%	7%	7%	20%	–
COc1cccc(C2=C(Nc3cccc(C(=O)O)c3)C(=O)NC2=O)c1 [SB-390770]	0%	0%	0%	0%	12%	0%	28%	1%	0%	27%	–
O=C(NCc1cccs1)c1cc(C(=O)c2c(Cl)cccc2Cl)c[nH]1 [GW823670]	0%	0%	7%	0%	6%	0%	0%	27%	0%	8%	–

SMILES	%Inh (TAK1)	%Inh (TAOK1)	%Inh (TAOK2)	%Inh (TAOK3)	%Inh (TBK1)	%Inh (TEC)	%Inh (TESK1)	%Inh (TGFBR1; [1])	%Inh (TGFBR2)	%Inh (TIE1)	%Inh (TGFBR1; 1 µM)
CCn1c(-c2nonc2N)nc2ccccc21 [SB-693162/GW549034]	33%	0%	0%	3%	34%	0%	14%	53%	0%	56%	–
CCS(=O)c1ccc(-c2coc3ccc(-c4nnc(C)o4)cc23)cc1 (stereo not drawn)	21%	0%	0%	0%	2%	0%	0%	4%	9%	0%	–
COc1cc2ncn(-c3cc(OCCCc4ccccc4)c(C(N)=O)s3)c2cc1OC [GSK205189]	0%	0%	0%	0%	15%	0%	4%	0%	0%	22%	–
CCCNC(=O)Nc1ccc(Oc2ncnc3ccn(C)c23)cc1	22%	0%	0%	0%	13%	1%	0%	8%	0%	0%	–
CCC(=O)c1c(-c2ccccc2)c2cc(Cl)ccc2c(=O)n1Cc1cc(C(=O)NC2CC2)n(C)n1	3%	0%	0%	0%	0%	2%	23%	8%	0%	6%	–
O=C(NCCNc1ccnc(Nc2ccc(F)cc2)n1)Nc1ccc2c(c1)OCO2 [GSK1379882]	0%	0%	0%	0%	30%	4%	96.3%	0%	0%	0%	–
COc1cc2ncn(-c3cc(OCc4ccncc4)c(C(N)=O)s3)c2cc1OC [GSK336313]	0%	0%	0%	0%	19%	6%	0%	5%	0%	100%	–
Cc1nc(N(C)[C@H]2CN(C(=O)CC#N)CC[C@H]2C)c2cc[nH]c2n1	6%	10%	0%	0%	0%	4%	0%	0%	0%	1%	–
Cc1cc(Nc2nc(-c3cccc(C)n3)nc3ccccc23)ccn1 [GW872411]	0%	0%	29%	0%	0%	1%	0%	–	0%	0%	83%
Cc1cccc(-c2cc(-c3c[nH]nc3-c3ccccn3)ccn2)c1 [GW679395]	0%	0%	0%	0%	12%	0%	9%	–	0%	0%	57%
CN1C(=O)C(Nc2ccccc2)=C(c2ccccc2)C1=O [SB-300079]	0%	0%	34%	0%	21%	0%	2%	22%	0%	0%	–
O=C(Nc1n[nH]c2cc(-c3ccccc3F)ccc12)C1CC1 [SB-733371]	0%	52%	19%	24%	0%	0%	1%	0%	0%	0%	–
O=c1cc(N2CCOCC2)nc2n(Cc3ccc(F)c(Cl)c3)ccn12 [GSK2297099]	2%	0%	0%	0%	17%	12%	12%	35%	0%	0%	–
Nc1ncnc2c1ncn2-c1ccc(Cl)cc1 [AH2635]	0%	0%	0%	0%	15%	9%	4%	0%	6%	0%	–
Fc1cccc(CSc2nnc(-c3ccc4c(c3)CCO4)o2)c1	32%	0%	0%	0%	19%	20%	0%	11%	28%	8%	–
Cc1ccccc1COc1cc(-n2cnc3cc(Cl)ccc32)sc1C(N)=O [GW813349]	0%	0%	3%	0%	22%	0%	7%	28%	0%	11%	–
O=C(Nc1n[nH]c2nc(-c3ccccc3)c(Cl)cc12)C1CC1 [SB-734909]	8%	0%	0%	0%	38%	0%	6%	0%	0%	0%	–
